{"source": "PubChem BioAssay (Tox21)", "note": "Inconclusive results are not listed. A number with no mark means an inactive call. Calls of active or inactive are those of the source. Calls follow the shape of the full dose curve. % is scaled to controls: 0 for no effect and ±100 for the full control effect; potency is read from the fitted curve at half-maximal effect."}
{"assay": "qHTS assay to identify small molecule agonists of the progesterone receptor (PR) signaling pathway - cell viability counter screen (AID 1346799); also: nearly all actives have a fitted effect of over 45% in size", "settings": "PR-UAS-bla HEK293T viability, CellTiter-Glo luminescence, 16 h; series mostly up to 92.4 µM; activity change, negative = cytotoxicity: at the top concentration", "from_the_text": "National Center for Advancing Translational Sciences [NCATS]\nNIH Chemical Genomics Center [NCGC]\nU.S. Environmental Protection Agency [EPA]\nNational Institutes of Environmental Health Sciences [NIEHS]\nNational Toxicology Program [NTP]\nU.S. Food and Drug Administration [FDA]\nProgesterone receptor (PR), a nuclear hormone receptor, plays an important role in development, metabolic homeostasis and reproduction. It is activated by the steroid hormone progesterone. Endocrine disrupting chemicals (EDCs) and their interactions with steroid hormone receptors like PR causes disruption of normal endocrine function. To identify the compounds that stimulate PR signaling, a PR-UAS-bla GripTite cell line i.e. PR-UAS-bla HEK293T (Invitrogen, Carlsbad, CA, USA) containing a beta-lactamase reporter gene under the control of an UAS response element was used to screen Tox21 10K compound library. The cytotoxicity of the Tox21 compound library against the PR-bla cell line was tested in parallel by measuring the cell viability using CellTiter-Glo assay in the same wells.\nTox21 Assay Protocol Summary:\nPR-UAS-bla HEK293T cells were dispensed at 3,000 cells/5 uL of assay medium containing 2% charcoal stripped FBS per well into black wall/clear-bottom 1536-well plates using a Multidrop Combi (ThermoFisher Scientific, Waltham, MA) dispenser. After the assay plates were incubated at a 37C and 5% CO2 for 6 hr, 23 nL of compounds dissolved in DMSO, positive controls or DMSO only was transferred to the assay plate by a Pintool station (Kalypsys, San Diego, CA). The plates were incubated at 37C and 5% CO2 for 16 hr. Then 1 uL of LiveBLAzer B/G FRET substrate was added using a Flying Reagent Dispenser (FRD, Aurora Discovery, San Diego, CA), the plates were incubated at room temperature for 2 hours, and fluorescence intensity was measured by an Envision plate reader (PerkinElmer, Shelton, CT). For cell viability readout that measures cytotoxicity, 4 uL/well of CellTiter-Glo reagent was added into the assay plates using a FRD. After 30 min incubation at room temperature, the luminescence intensity in the plates was measured using a ViewLux (PerkinElmer) plate reader."}
{"compound": "CCCC/C=C/CCCCO", "activity change, negative = cytotoxicity": "-3.65%"}
{"compound": "COc1ccc(-c2ccc3cc(C(=O)O)ccc3c2)cc1C12CC3CC(CC(C3)C1)C2", "activity change, negative = cytotoxicity": "-23.7% [at 42.5 µM]"}
{"compound": "Clc1ccccc1C(c1ccccc1)(c1ccccc1)n1ccnc1", "Potency": "7.7 µM (active)"}
{"compound": "CSc1ccc(C(=O)c2[nH]c(=O)[nH]c2C)cc1", "activity change, negative = cytotoxicity": "-35.3% [at 42.5 µM]"}
{"compound": "NC(=O)C1(N2CCCCC2)CCN(CCCN2c3ccccc3CCc3ccc(Cl)cc32)CC1", "Potency": "16.8 µM (active)"}
{"compound": "O=[N+]([O-])c1ccccc1Nc1ccccc1", "activity change, negative = cytotoxicity": "5.89%"}
{"compound": "c1ccc(CSCc2ccccc2)cc1", "activity change, negative = cytotoxicity": "-15.5%"}
{"compound": "N=C1N=C(N)c2cc3ccccc3cc21", "Potency": "27.3 µM (active)"}
{"compound": "Cc1onc(-c2c(Cl)cccc2Cl)c1C(=O)N[C@@H]1C(=O)N2[C@@H]1SC(C)(C)[C@@H]2C(=O)O", "activity change, negative = cytotoxicity": "4.38% [at 42.5 µM]"}
{"compound": "CCCCCOc1ccccc1/C(=C\\SC)n1ccnc1", "Potency": "7.5 µM (active)"}
{"compound": "COc1cccc(N)c1", "activity change, negative = cytotoxicity": "-15.3%"}
{"compound": "C[C@@H](NCCCc1cccc(C(F)(F)F)c1)c1cccc2ccccc12", "Potency": "23.7 µM (active)"}
{"compound": "Nc1nc2ccccc2n1Cc1ccc(F)cc1", "activity change, negative = cytotoxicity": "0% [at 42.5 µM]"}
{"compound": "N#CSc1ccc(N)c([N+](=O)[O-])c1", "activity change, negative = cytotoxicity": "2.89%"}
{"compound": "Clc1ccc(C(Cn2ccnc2)OCc2ccc(Sc3ccccc3)cc2)c(Cl)c1", "note": "(stereo not given)", "activity change, negative = cytotoxicity": "0% [at 42.5 µM]"}
{"compound": "C/C=C(\\C)C(=O)OCc1ccccc1", "activity change, negative = cytotoxicity": "25.3%"}
{"compound": "CSc1ccc(/C=C2/C(C)=C(CC(=O)O)c3cc(F)ccc32)cc1", "activity change, negative = cytotoxicity": "0% [at 42.5 µM]"}
{"compound": "CCCCCOC(=O)CCCC", "activity change, negative = cytotoxicity": "-11.9%"}
{"compound": "OC1(c2ccc(Cl)c(C(F)(F)F)c2)CCN(CCCC(c2ccc(F)cc2)c2ccc(F)cc2)CC1", "Potency": "13.3 µM (active)"}
{"compound": "CCCCCCCCCCn1cc[n+](CCCCCCCCCC)c1C", "Potency": "30.7 µM (active)"}
{"compound": "CCCCCCCCCCCCCC[P+](CCCC)(CCCC)CCCC", "note": "(tested in a mixture with another compound)", "Potency": "30.8 µM (active)"}
{"compound": "NC(=O)NS(=O)(=O)c1ccc(N)cc1", "activity change, negative = cytotoxicity": "-0.14% [at 42.5 µM]"}
{"compound": "O=C1C=CC(=O)N1c1ccc(Cc2ccc(N3C(=O)C=CC3=O)cc2)cc1", "activity change, negative = cytotoxicity": "0.752%"}
{"compound": "O=[N+]([O-])c1cc([N+](=O)[O-])c2ccc(S(=O)(=O)O)cc2c1O", "activity change, negative = cytotoxicity": "15.3%"}
{"compound": "On1ccccc1=S", "Potency": "0.959 µM (active)"}
{"compound": "Oc1ccc(N=Nc2ccccc2)cc1", "activity change, negative = cytotoxicity": "6.01%"}
{"compound": "CC(C)(C)CC(C)(C)c1ccc(OCCOCC[N+](C)(C)Cc2ccccc2)cc1", "Potency": "48.5 µM (active)"}
{"compound": "Clc1ccc2cc3ccccc3cc2c1", "activity change, negative = cytotoxicity": "-0.27%"}
{"compound": "ON=C1CCCC1", "Potency": "63.3 µM (active)"}
{"compound": "CCCCCCCCCCCCCCCC(=O)OC[C@H](O)[C@H]1OC(=O)C(O)=C1O", "Potency": "27.3 µM (active)"}
{"compound": "C=CC(=O)OCCn1c(=O)n(CCOC(=O)C=C)c(=O)n(CCOC(=O)C=C)c1=O", "Potency": "43.3 µM (active)"}
{"compound": "CN1CCC(Nc2ncc3ncnc(Nc4ccc(F)c(Cl)c4)c3n2)CC1", "Potency": "9.44 µM (active)"}
{"compound": "CC(C)(C)NC(=O)[C@@H]1C[C@@H]2CCCC[C@@H]2CN1C[C@@H](O)[C@H](Cc1ccccc1)NC(=O)[C@H](CC(N)=O)NC(=O)c1ccc2ccccc2n1", "Potency": "39.1 µM (active)"}
{"compound": "CC1=NC(C)OC1C", "note": "(stereo not given)", "activity change, negative = cytotoxicity": "1.32%"}
{"compound": "Oc1ccc(Cl)cc1Sc1cc(Cl)ccc1O", "activity change, negative = cytotoxicity": "9.16% [at 42.5 µM]"}
{"compound": "Cc1onc(-c2ccccc2Cl)c1C(=O)N[C@@H]1C(=O)N2[C@@H]1SC(C)(C)[C@@H]2C(=O)O", "activity change, negative = cytotoxicity": "1.57% [at 42.5 µM]"}
{"compound": "O=c1[nH]cnc2nc[nH]c12", "activity change, negative = cytotoxicity": "1.82% [at 42.5 µM]"}
{"compound": "NC(=NCCCCCCN=C(N)/N=C(\\N)Nc1ccc(Cl)cc1)/N=C(\\N)Nc1ccc(Cl)cc1", "activity change, negative = cytotoxicity": "27.8%"}
{"compound": "O=C(OCC(COC(=O)c1ccccc1)(COC(=O)c1ccccc1)COC(=O)c1ccccc1)c1ccccc1", "activity change, negative = cytotoxicity": "-13.3%"}
{"compound": "CNCc1cc(F)ccc1Oc1ccc(Cl)c(Cl)c1", "activity change, negative = cytotoxicity": "-1.69%"}
